# Screening results as filed in PubChem.
# BRCT inh green – qHTS Assay for Inhibitors of BRCT-Phosphoprotein Interaction (Green Fluorophore) | BRCA1 BRCT-phosphopeptide binding, green fluorescence polarization | Potency, µM (top dose mostly 76.9 µM), without a hit: top-dose activity change, negative = inhibition, usual class: inhibitors | Breast cancer type 1 susceptibility protein (Homo sapiens), P38398 | actives 0.05% (n = 75,000);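 also: potency is read from the fitted curve at half-maximal effect; plate controls were peptide without protein for full effect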
#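 Fluorescence polarization: His-tagged BRCT (~35 kDa BRCA1 C-terminus, 250 nM) bound to 100 nM fluorescein-labeled phosphorylated 10-aa BACH1 peptide, pH 7.3 phosphate buffer with DTT and Tween 20. Compounds incubated 12 min at room temperature; inhibition read as lowered polarization.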
# Caspase-7 inhib – qHTS Assay for Allosteric/Competitive Inhibitors of Caspase-7; recombinant caspase-7, Ac-DEVD-AFC fluorescence rate; Potency, µM (highest dose often 57.5 µM), for inactives: at the highest dose activity change, negative = inhibition, actives largely listed as inhibitors; actives 0.02% (n = 75,000); active = well fitted inhibition curve with a large enough effect in the main read-out, with a control signal flat, not every such curve was filed as active; inconclusive = small, poorly fitted or top-dose-only effect, or a change in a side signal; also: potency is read from the fitted curve at half-maximal effect; % of control where 0% means no effect
# USP2a inh – qHTS Assay for Inhibitors of Ubiquitin-specific Protease USP2a; AID 927, 2007; Ubiquitin carboxyl-terminal hydrolase 2 (Homo sapiens), O75604; USP2a enzymatic assay, qHTS inhibition; actives 0.1% (n = 60,000); Potency, µM (highest dose often 38.3 µM), inactives show top-dose activity change, negative = inhibition, most hits filed as inhibitors; also: potency is read from the fitted curve at half-maximal effect; nearly all actives have a fitted effect of over 60% in size
#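 Coupled readout: USP2-cleaved Ub-PLA2 (20nM final) turns over NBD C6-HPC (20uM final), Ex 460nm/Em 535nm after 2.5 h, time-zero read flagging artifacts. Enzyme (20nM final, pH 8.0 Tris) given 30 min RT with compound first; NEM defines full inhibition.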
# BRCT inh red – qHTS Assay for Inhibitors of BRCT-Phosphoprotein Interaction (Red Fluorophore); Breast cancer type 1 susceptibility protein (Homo sapiens), P38398; BRCT-phosphopeptide binding, red fluorescence polarization; Potency, µM (titrated, usually from 76.9 µM), without a hit: top-dose activity change, negative = inhibition, hits mostly inhibitors; actives 0.03% (n = 75,000); AID 892, 2007; also: % is scaled to controls: 0 for no effect and ±100 for the full control effect
#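 Fluorescence polarization: 100 nM His-tagged BRCA1 BRCT with 100 nM TAMRA-labelled phospho-BACH1 decapeptide, phosphate buffer pH 7.3 with 150 mM NaCl, DTT, 0.01% Tween 20; 12 min RT. Binding inhibition seen as FP decrease.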
# Caspase-1 inhib – qHTS Assay for Allosteric/Competitive Inhibitors of Caspase-1; Potency, µM (highest dose often 57.5 µM), without a hit: at the highest dose activity change, negative = inhibition, hits mostly inhibitors; actives 0.03% (n = 75,000); P29466; Caspase-1 enzyme, Ac-WEHD-AFC fluorogenic rate;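 also: potency is read from the fitted curve at half-maximal effect; plate controls were vehicle for no effect and no substrate for full effect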
# Numbers without * were called inactive; u = inconclusive; x = no result shown; ! = a repeat was not active; [ ] = another dose, or the depositor's remark. In the library only some 0.15% were active in any assay of this set; here they are far more common. Unless noted, calls follow the shape of the dose curve; as a rule, active = well fitted curve in the direction sought with a large enough effect; inconclusive = small, poorly fitted or top-dose-only effect, or another doubt; inactive = no such curve, though single readings can be large; an effect the other way counts as inactive or inconclusive.
SMILES,BRCT inh green,Caspase-7 inhib,USP2a inh,BRCT inh red,Caspase-1 inhib
O=C(NCc1ccccc1)c1ccc(Cc2nc3ccccc3[nH]2)cc1,-2%,-3%,x,2%,-2%
Cn1c(O)c(N=N/C(=N/c2ccccn2)c2ccccn2)c2cc(Br)ccc21,-5%,-4%,x,-1%,-3%
Nc1ccc(-c2nc3ccc(-c4nc5ccc(N)cc5[nH]4)cc3[nH]2)cc1,-5%,-7%,25µM*,-4%,3%
N#Cc1c(N)sc(=S)c2c1CCN(Cc1ccccc1)C2,-6%,13µM*,19%,-9%,x
COC(=O)NC(/C(C(=O)OC)=C(\C)NCc1ccccc1)c1ccc2ccccc2c1 (stereo unspecified),0%[15.4 µM],-6%[11.5 µM],x,-3%[15.4 µM],-5%[11.5 µM]
COc1ccc(NC(=O)N2CC[C@@]3(CCCN(C(C)=O)C3)C2)cc1,-4%,1%,10µM*,0%,-3%
COc1ccc(N2CSC3=C(C#N)C(c4ccc(OC)c(OC)c4)CC(=O)N3C2)c(OC)c1 (stereo unspecified),23%,u,x,1%,u
Oc1cc(O)cc(/C=C\c2ccc(O)c(O)c2)c1,-3%,-8%,-4%,-2%,u
O=C1C(SCCO)=C(SCCO)C(=O)c2ccccc21,2%,-11%,0%,-4%,16µM*
